Screening results from PubChem.
This is a sample that favours compounds with a hit; in the whole collection about 2.6% have one here.
IDE cell inh – cellular human IDE inhibition. HEK cells, FAbetaB cleavage, fluorescence polarization. P14735. hit rate 0.41% among 320,000. inhibition, % at 5.59 µM;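 active = percent inhibition above the average of all tested compounds plus 3 SD, set per screening campaign, cut at about 16% in these data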;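 note: IDE supplied by intact live HEK cells; FP after avidin binding of uncleaved biotin substrate so inhibition keeps polarization high; 0% = DMSO wells and 100% = 60 µM reference IDE inhibitor Ii1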
CRFBP-R2 agonist – CRF-BP/CRF-R2 complex agonism. HEK293 CRF-R2/CRF-BP, calcium dye fluorescence (FLIPR); percent of saturating CRF peptide response. activation, % at 13.2 µM. hit rate 0.46% among 350,000;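 active = activation of at least 50%, plus an integration ratio under a set limit after plate pattern correction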;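 note: plate controls were neutral control wells without compound for no effect and CRF at EC100 for full effect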
IDE act – IDE (human) activation, cell-based; HEK cells, FAbeta-B cleavage, fluorescence polarization; 0% vehicle, 100% cell-free pure enzyme wells; hit rate 0.073% among 340,000; P14735; AID 493087; activation, % at 5.96 µM;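 active = activation above the mean of all tested compounds plus 3 SD, set per screening campaign, cut at about 17% in these data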
Myeloid diff MLP – compounds promoting myeloid differentiation; ER-HoxA9 myeloid progenitors, lysozyme-GFP differentiation, flow cytometry; calls only at 10 µM; hit rate 1% among 360,000;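 active = normalized GFP-positive differentiation at or above the plate's own cutoff, the solvent-only control mean plus 3 SD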;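 note: cells exposed to compound for four days before flow analysis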
CRFBP-R2 block – blocks CRF-induced signaling of the CRF-BP/CRF-R2 complex | AID 588475 | hit rate 0.59% among 350,000 | inhibition, % at 11.8 µM | HEK293 CRF-R2/CRF-BP, CRF-induced calcium fluorescence;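 active = inhibition of the ligand-induced calcium signal above about 50% at the single tested concentration, limit read from the data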
TPT1 inh – inhibitors of Candida albicans tRNA 2'-phosphotransferase TPT1. recombinant caTPT1, FP RNA substrate dephosphorylation. inhibition, % at 5 µM. hit rate 0.81% among 300,000. AID 1962;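 active = inhibition above the mean of all tested compounds plus 3 SD, set per screening campaign, cut at about 24% in these data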;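 note: plate controls were DMSO alone for no effect and ferristatin control at 100 nM for full effect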
* hit, by the source's call; i = inactive; x = no result shown; + = active, no number.

SMILES	IDE cell inh	CRFBP-R2 agonist	IDE act	Myeloid diff MLP	CRFBP-R2 block	TPT1 inh
CCn1cc(C(=O)NCCCOC(C)C)c(=O)c2cc(S(=O)(=O)N3CCCC3)ccc21	-6	8	6	i	-4	2
COc1ccc(C)cc1NC(=O)c1ccccc1NS(=O)(=O)c1ccc(Cl)s1	-1	40	4	i	65*	0
COc1cccc2c(=O)n(CC(=O)N3CCc4ccccc43)ccc12	0	72*	-1	i	-55	0
Cc1cn2c(N)c(C=C3C=C(Cl)C(=O)C(Cl)=C3)c(=O)nc2s1	x	117*	-32	i	-131	x
COc1ccc(C)cc1NC(=O)N1CCCc2ccccc21	1	2	8	i	53*	0
COC(=O)C(C(=O)OC)c1cc2c(cc1CNS(=O)(=O)c1ccc(C)cc1)OCO2	x	x	x	i	x	x
COc1cc(C(=O)OCC(=O)NC2CCCCC2)cc(OC)c1OC	1	-1	-5	i	-4	x
CN(C)CCNC(=O)c1ccc(Cl)s1	1	0	7	+	-2	3
COc1ccc(S(=O)(=O)NC2CC2)cc1Br	-1	0	4	+	-33	2
O=[N+]([O-])c1cccc(Cl)c1NCCNc1ncc(C(F)(F)F)cc1Cl	7	1	73*	i	6	-4
COc1ccc(F)cc1C1=CC(=O)C[C@H](c2ccc3c(c2)OCO3)C1	2	0	2	+	1	x
Cc1ccc(S(=O)(=O)N(CC(=O)NCc2ccco2)Cc2ccccc2F)cc1	x	-2	5	i	89*	x
Cc1[nH]c(=O)[nH]c(=O)c1S(=O)(=O)N1CCCC(C(=O)N2CCN(c3ccccc3Cl)CC2)C1 (centres undefined)	5	-3	3	i	74*	0
CCCCN=Cc1c(C)[nH]n(-c2ccccc2)c1=S	-2	-2	-2	i	7	-2
COc1cc(CNc2ccc(N3CCCC3)cc2)ccc1OCc1ccccc1	-1	1	0	+	-7	3
CNC(=O)COC(=O)c1cc(SC)ccc1Cl	-8	-1	-2	+	-8	-1
Cc1ccccc1-c1nc(-c2ccc(NC(=O)c3ccc4c(c3)OCO4)cc2)no1	2	3	-7	+	-11	2
CCCCNC(=O)CCc1nc2cccnc2n1Cc1ccc(OC)cc1	0	-2	4	i	69*	0
COc1cccc2sc(=NC(=O)CS(=O)(=O)c3ccc(F)cc3)n(C)c12	2	-1	3	i	6	3
CN(C)c1ccc(NC(=O)c2cccc([N+](=O)[O-])c2)c2ccccc12	1	2	1	+	-2	-1
Cc1c(CC(=O)O)c(=O)oc2c(C)c(OCc3nn[nH]n3)ccc12	2	-3	-2	+	-4	0
O=C(O)CCCC(=O)N1N=C(c2ccccc2)CC1c1ccc2c(c1)OCO2 (centres undefined)	2	0	3	i	10	5
CCCCNC(=O)C1(C)CCN1C(=O)c1csnn1 (centres undefined)	x	x	x	i	x	x
COc1ccc(C(C)=O)cc1CSc1nnc2c(Cl)cc(Cl)cn12	5	-4	-1	i	55*	-3
O=C(NCCNC(=O)c1ccc(-c2cc(Cl)ccc2Cl)o1)c1cnccn1	x	-2	x	i	23	x
SMILES	IDE cell inh	CRFBP-R2 agonist	IDE act	Myeloid diff MLP	CRFBP-R2 block	TPT1 inh
CSCCC(NC(=O)c1cccc(C)c1)C(=O)NCc1cccs1 (centres undefined)	0	-1	-1	i	-6	x
Cc1noc(C)c1CSCc1ccc(Cl)cc1	-1	-3	x	i	76*	-4
COCCOC(=O)C(C#N)c1nc2ccccc2nc1N1CCN(Cc2ccccc2)CC1 (centres undefined)	4	1	2	+	13	-4
CN(C)C(CNC(=O)CNC(=O)c1ccc2ccccc2c1)c1ccccc1 (centres undefined)	3	0	4	x	5	-1
CCOc1ccc(N(CC(=O)Nc2c(C)cc(C)cc2C)C2=NC3CS(=O)(=O)CC3S2)cc1 (centres undefined)	x	x	x	i	x	x
COc1ccc(Cc2nnc(NC(=O)Nc3ccc(C)cc3)s2)cc1OC	-5	2	4	i	83*	-5
C/C(=N\NC(=O)CN(c1ccc(Oc2ccccc2)cc1)S(C)(=O)=O)C(C)(C)C	4	1	1	i	-30	1
O=C1/C(=C\c2ccco2)SC(=S)N1C1CCCCC1	-1	x	x	x	x	5
COc1ccc(F)cc1C(=O)C1CCCN(C(=O)C2=C(C)OCCO2)C1 (centres undefined)	1	1	1	+	-4	0
O=S(=O)(NCCCCNS(=O)(=O)c1ccc(F)cc1)c1ccc(F)cc1	-5	0	2	i	28	0
Cc1ccc(N=C2NC(=O)/C(=C/c3cccn3C)S2)cc1C	-2	-1	x	i	6	7
O=C(CN1C(=O)C(=O)N(C2CCCC2)C1=O)Nc1ccc([N+](=O)[O-])cc1	x	0	3	i	-7	x
CCOc1ccc(N2C(=O)CNC2=S)cc1	0	0	5	i	-1	-1
Cc1cccc(NC(=O)c2ccc(C)c(S(=O)(=O)N3CCOCC3)c2)n1	x	0	1	i	-7	x
O=C1S/C(=C\c2ccc(O)c([N+](=O)[O-])c2)C(=O)N1c1ccccc1Cl	0	1	2	i	55*	7
O=C1CC(c2ccccc2)SC(N(c2ccccc2)c2ccccc2)=N1 (centres undefined)	4	-3	1	i	56*	0
O=[N+]([O-])c1cccc(/C=N/NC2=NCCCCC2)c1	0	-2	-3	i	52*	2
COc1ccc(NS(=O)(=O)c2ccc(C)cc2)c([N+](=O)[O-])c1	-1	-9	3	i	30	-5
